Screening data as filed in PubChem BioAssay.
AMA1-RON2 inh: disrupts binding of P. falciparum AMA1 to RON2 | Potency, µM (highest dose often 58.2 µM), inactives show at the top dose activity change, negative = inhibition, usual class: inhibitors | AlphaScreen AMA1-biotinylated RON2 peptide binding | 0.2% of 360,000 active;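 also: potency is read from the fitted curve at half-maximal effect; 0% = vehicle wells and -100% = peptide control; nearly all actives have a fitted effect of over 45% in size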
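AMA1 (3D7) with his tag at 25 nM final met compounds first, then biotinylated RON2 peptide at 25 nM; detection used donor plus acceptor beads, 10 µg/mL apiece, read by AlphaScreen after 30 min at room temperature.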
HCV inhibitor: HCV inhibition; Huh7.5.1 HCVcc-Cre infection, luciferase reporter, 44 h; AID 651820; Potency, µM (series often up to 41.8 µM), inactives show top-dose activity change, negative = inhibition, most hits filed as inhibitors; 3.4% of 340,000 active; also: potency is read from the fitted curve at half-maximal effect; % is scaled to controls: 0 for no effect and ±100 for the full control effect
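Cells seeded at 1,000/well and cultured 4 h, then compounds added followed by HCVcc-Cre virus (~0.5 moi). After 44 h further culture, luciferase substrate was added, plates held 15 min at room temperature, and luminescence read for 15 sec.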
Cycloheximide cs: affects cycloheximide protein synthesis inhibition readout, counter-screen. AID 2314. cell reporter, cycloheximide protein synthesis inhibition counterscreen. 12% of 300,000 active. max response, %; in the data active = max response mostly above about 13%, no sharp cut-off; inactive = mostly below about 14%; also: read at 38.3 µM for the half of the compounds with a filed dose; 0% is about no effect
Shiga toxin inh: Shiga toxin inhibition; Vero cells, Shiga toxin protein synthesis inhibition reporter; inhibition, % at 38.7 µM; 9.2% of 290,000 active; AID 2315; in the data active = inhibition mostly above about 28%, no sharp cut-off; inactive = mostly below about 43%; also: 0% is about no effect
Pf growth 48h: P. falciparum growth inhibition at 48 hours (one generation); P. falciparum luciferase growth in erythrocytes, 48 h; Potency, µM (highest dose often 28.7 µM), without a hit: at the top dose activity change, negative = inhibition, usual class: inhibitors; 5.9% of 310,000 active; also: potency is read from the fitted curve at half-maximal effect; % is scaled to controls: 0 for no effect and ±100 for the full control effect
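Cell-based growth assay: transgenic P. falciparum expressing firefly luciferase, cultured in red cells within RPMI 1640 containing 0.5% w/v Albumax, 24 mM bicarbonate and gentamycin. A drop in luciferase activity indicates inhibition.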
Pf growth 96h: inhibits malaria parasite growth, 96 h. Potency, µM (series often up to 28.7 µM), for the others: at the highest dose activity change, negative = inhibition, usual class: inhibitors. AID 504834. 6.9% of 320,000 active. P. falciparum luciferase reporter growth, 96 h; also: potency is read from the fitted curve at half-maximal effect; % is scaled to controls: 0 for no effect and ±100 for the full control effect
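Luminescence readout: decreased luciferase signal marks inhibited growth of reporter-expressing P. falciparum in infected red cells (2% hematocrit, 0.05% parasitemia final), exposed to compound two generations (96 h, 37 C, 5% CO2).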
Active calls of the source: *; i = inactive; ? = inconclusive; . = not tested or not shown; [ ] = remark or other dose. Only some compounds are listed: those with a hit (about 21% of all), similar ones and a draw of the others. Unless noted, calls follow the shape of the dose curve; as a rule, active = well fitted curve in the direction sought with a large enough effect; inconclusive = small, poorly fitted or top-dose-only effect, or another doubt; inactive = no such curve, though single readings can be large; an effect the other way counts as inactive or inconclusive.

SMILES	AMA1-RON2 inh	HCV inhibitor	Cycloheximide cs	Shiga toxin inh	Pf growth 48h	Pf growth 96h
CS(=O)(=O)N1CCC(Oc2ccccc2C(=O)NC2CCOC2)CC1 (centres undefined)	9%	1%	2	9	-2%	0%
COc1ccc(-c2csc(COC(=O)C(C)(C)C)n2)cc1	17%	15%	30*	75*	104%	112%
COc1ccc(CCNC(=O)c2cc3ccc(Cl)cc3nc2N)cc1	10%	.	.	.	.	.
O=C(NC1CCCCC1NC(=O)c1ccco1)c1ccco1 (centres undefined)	2%	20%	1	-5	14%	?
CCOCCC(=O)Nc1ccc2c(c1)c(=O)n(C)n2CC=C(C)C	-8%	.	.	.	.	.
O=C(NCc1cccnc1)c1[nH]c(C(F)(F)F)nc1-c1ccccc1	-6%	.	.	.	.	.
O=C1NCCc2c1[nH]c1ccccc21	15%	-20%	10	1	-5%	76%
O=[N+]([O-])c1ccc2nc(-c3ccccc3)cc(-c3ccccc3)c2c1	23%[11.6 µM]	0%	-3	-7	38%	55%
COc1ccc(NC(=O)c2ccc(Cl)nc2)cc1S(=O)(=O)N1CCOCC1	-3%	?	.	.	?	12µM*
CCOC(=O)c1c(NC(=O)CN2CCN(C(=O)c3ccco3)CC2)sc(C)c1C	-2%	.	-4	-5	?	21%
COc1ccc([C@@H]2[C@@H]3C(=O)N(C(C)(C)C)C(=O)[C@@H]3[C@]3(Cc4ccccc4)C(=O)N(c4cccc(Cl)c4)C(=O)N23)cc1	0%	23%	.	.	6.6µM*	9.3µM*
O=C(NCCCn1ccnc1)Nc1cccc(Cl)c1	25µM*	20%	2	-2	4%	-9%
O=C(O)/C(=N/NC(=O)c1ccc(Cl)cc1)c1ccccc1	91%	4%	23*	13	12%	36%
COc1ccccc1C(=O)Nc1sc2c(c1C#N)CCC2	3%	9%	12*	.	137%	331%
Cc1ccc(C(=O)NCC(=O)OCC(=O)Nc2ccccc2C#N)s1	-3%	9%	2	10	i	136%
COc1ccc2oc(C(=O)N3CCN(C/C=C/c4ccccc4)CC3)c(C)c2c1	-6%	-9%	.	.	-12%	4%
Cc1c(C(=O)OC(C)C)sc(NC(=O)C2CCCO2)c1C(=O)OC(C)C (centres undefined)	2%	?	-1	-9	.	9.3µM*
O=C(CN1C(=O)C2CC=CCC2C1=O)Nc1nc2ccccc2[nH]1 (centres undefined)	53%	11%	2	-5	10%	19µM*
COc1ccc(C(C)NC(=O)c2ccncc2)cc1 (centres undefined)	-9%	15%	-1	-3	1%	?
N/C(=N\OC(=O)CC1CCCCC1)c1cccc(Br)c1	15%	5%	44*	55*	?	10%
O=C(Nc1ccc2[nH]c(=O)[nH]c2c1)c1cc(F)c(F)cc1Cl	-6%	7%	8	25	10%	-2%
COCC(=O)Nc1cc(C(=O)NCCc2ccccc2)ccc1Cl	0%	18%	86*	74*	227%	219%
CN(C)S(=O)(=O)N1CCN(CC(=O)Nc2ccc(F)cc2)CC1	3%	1%	2	.	0%	?
CN(/N=C/C=C/c1ccccc1)C1=NS(=O)(=O)c2ccccc21	7%	13%	1	-9	26%	?
O=C(CSc1nnc(COc2ccc(Cl)cc2)o1)N1CCOCC1	-4%	-11%	-5	1	-1%	?
CC(=O)c1cccc(NC(=S)Nc2ccc(F)cc2)c1	18%	9%	13*	19	401%	39%
CCN(CC)CCNC(=O)c1ccc(NC(=O)/C=C/c2ccc3ccccc3n2)cc1	-3%	-40%	-2	-18	9%	-29%
O=C(CCc1nc(-c2ccccc2)no1)NCCc1ccccc1	38%	15%	12	-12	21%	0%
Cc1ccnc(NC(=O)c2ccc(OCc3c(C)noc3C)cc2)c1	-14%	?	.	.	46%	92%
